# High-throughput results deposited in PubChem by National Center for Advancing Translational Sciences (NCATS).
# HT1080 IDH1KD tx = HT-1080 IDH1 knockdown cell toxicity (counter line); HT-1080 IDH1 knockdown viability, ATP luminescence, 48 h; Potency, µM (doses to about 46.1 µM), actives largely listed as cytotoxic; hit rate 2% among 360,000
#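 Assay cells: HT-1080 with IDH1 knockdown, 750 per well, RPMI/5% FBS. Exposure: 48 h at 37 °C following 2 h pre-incubation. Read: CellTiter-Glo luminescence; fitted concentration-response, curve class assigned.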
# DT40 TDP1 no CPT = qHTS for Inhibitors of human tyrosyl-DNA phosphodiesterase 1 (TDP1): qHTS in cells in absence of CPT. DT40 Tdp1-/- hTDP1 cells, no CPT, ATP luminescence, 48 h. Potency, µM (titrated, usually from 46.2 µM), usual class: inhibitors. hit rate 15% among 420,000. AID 686978, 2013; further: nearly all actives have a fitted effect of over 55% in size
#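 Growth of hTDP1-complemented DT40 Tdp1-knockout cells is measured by ATP luminescence after at least 48 hr compound exposure at 37 °C, with DMSO substituting for the 20 nM CPT used in the parallel screen.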
# DT40 TDP1 CPT = DT40-hTDP1 cell growth loss with CPT | chicken DT40 Tdp1-/-;hTDP1 cells + 20 nM CPT, ATP luminescence, 48 h | Potency, µM (titrated, usually from 46.2 µM), most hits filed as inhibitors | hit rate 12% among 420,000 | AID 686979; further: nearly all actives have a fitted effect of over 55% in size
#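 Chicken DT40 Tdp1-/- cells stably complemented with human TDP1 were seeded at 400 cells/well in medium containing 20 nM camptothecin, exposed to pin-transferred compounds, and grown at 37 °C for at least 48 hr. Viability was read as ATP luminescence.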
# IL-1B inflam inh = inhibitors of inflammasome signaling (IL-1 beta secretion) | THP-1 LPS/ATP IL-1B secretion, AlphaLISA, 16 h; hits give low values | activity change, % at 57.5 µM | hit rate 4.7% among 360,000; in the data active means activity change below about -50%; inconclusive means mostly about -30% to -49%
#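 Secreted IL-1B measured by AlphaLISA bead assay after 16 h compound exposure of THP-1 cells; compounds (final up to 57.5 uM) added 1 h before LPS (250 ng/mL) and ATP (1.25 mM) stimulation; lower signal means less secretion.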
# HT1080-NT tox = kills 2HG-producing HT-1080-NT fibrosarcoma cells. HT-1080-NT fibrosarcoma viability, CellTiter-Glo ATP luminescence, 48 h. Potency, µM (top dose mostly 46.1 µM), actives largely listed as cytotoxic. hit rate 1.6% among 360,000. AID 686970;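 further: NT is the 2HG producing partner of a matched IDH1 knockdown line; nearly all actives have a fitted effect of over 55% in size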
#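 Toxicity toward the 2HG-producing NT line was scored as %Activity, normalised to DMSO and no-cell wells, from CellTiter-Glo luminescence after 48 hours' treatment.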
# Hits are given with their value; n = inactive; u = inconclusive; x = no result given; [ ] = remark or other dose. Rows were chosen to be rich in hits. Some 19% of all compounds tested hit in one or more screens of this group. Unless noted, the call rests on the fitted dose curve; in most records, active means well fitted curve in the direction sought with a large enough effect; inconclusive means small, poorly fitted or top-dose-only effect, or another doubt; inactive means no such curve, though single readings can be large; an effect the other way counts as inactive or inconclusive.
SMILES,HT1080 IDH1KD tx,DT40 TDP1 no CPT,DT40 TDP1 CPT,IL-1B inflam inh,HT1080-NT tox
CCCC(CCC)C(=O)Nc1cccc(C(=O)O)c1,n,n,n,n,n
COc1cc(/C=C2\C(=N)N3N=CSC3=NC2=O)cc(Br)c1OC(=O)c1ccco1,n,n,u,n,n
Nc1nc2n(n1)C(c1ccccc1Cl)CC(c1ccc(F)cc1)N2 (centres undefined),n,u,16µM,n,n
O=C(Nc1cccc(-c2nc3ccccc3o2)c1)c1ccc(N2C(=O)C3C4C=CC(C4)C3C2=O)cc1 (centres undefined),u,8.2µM,7.3µM,n,n
CCn1cc(C(=O)NCc2ccco2)c(=O)c2cc(S(=O)(=O)N3CCC(C)CC3)ccc21,u,u,u,n,u
O=C(O)c1cccc(CN2C(=O)S/C(=C/c3cccc([N+](=O)[O-])c3)C2=O)c1,16.4µM,u,u,n,u
O=S(=O)(NC1=NCCC1)c1ccc(F)cc1F,n,n,n,n,n
Cn1c(CN2CCCC2)nc2cc(NC(=O)COc3ccc(Cl)cc3)ccc21,u,u,u,-68,u
CCOC(=O)c1[nH]c2ccccc2c1NC(=O)c1cc(OC)cc(OC)c1,x,23.1µM,23.1µM,x,x
COc1ccc(-c2csc(NC(=O)COc3ccc(N(C)S(=O)(=O)c4ccc(C)cc4)cc3)n2)cc1,n,6.5µM,5.2µM,n,n
CC(C)n1c(SCC(=O)c2ccc(F)cc2)nc2c(sc3ccccc32)c1=O,x,n,n,x,x
Cc1ccc(SC2=C(N(C)C)C(=O)c3ccccc3C2=O)cc1,u,5.2µM,4.6µM,-64,u
Cc1ccccc1OCC(=O)NCC(=O)OCC(=O)c1ccc([N+](=O)[O-])cc1,n,11µM,26µM,u,n
CC1=NN(c2nc(C)cc(C)n2)C(=O)C1CCC(C)C (centres undefined),10µM,u,u,n,7.9µM
c1ccc(CSc2nnc(-c3cccs3)n2Cc2ccco2)cc1,n,u,u,-67,n
CCC(C)NC(=O)C1c2ccccc2C(=O)N(c2ccc(OC)cc2)C1c1ccc(OC)cc1 (centres undefined),n,20.6µM,u,n,n
Cc1ccc(OCc2nc(-c3ccc(C(=O)NCCc4ccc(Cl)cc4)cc3)oc2C)cc1,x,n,u,x,x
CCOC(=O)c1cnc2cc(-c3ccc(C(C)(C)C)cc3)nn2c1N,n,u,u,n,n
Cc1ccc(S(=O)(=O)CC(CN2CCCCC2)N2CCCCC2)cc1 (centres undefined),18µM,13µM,u,-98,18µM
Cc1ccc(OCC(=O)NNC(=O)CCC(=O)NCc2ccccc2)cc1,n,n,n,u,n
Nc1ccc2c(c1)OCCOCCOCCOCCOCCO2,n,n,n,n,n
CCOC(=O)c1c(-c2ccccc2)csc1NC(=O)CSc1nc(N)cc(N)n1,n,8.2µM,u,n,n
Cc1ccc(-c2noc(-c3nnn(CC(=O)Nc4cc(C)cc(C)c4)c3N)n2)cc1,x,1.46µM,1.3µM,x,x
O=C(O)C(Cc1ccnc2ccccc12)=NO,n,n,n,n,u
c1cc2c(c(CC3CO3)c1CC1CO1)OCCOCCOCCOCCO2 (centres undefined),n,2.3µM,2.1µM,n,n
SMILES,HT1080 IDH1KD tx,DT40 TDP1 no CPT,DT40 TDP1 CPT,IL-1B inflam inh,HT1080-NT tox
CCCCOc1cccc(OCC(=O)Nc2nc3ccccc3[nH]2)c1,n,u,21µM,n,n
CCc1nc2ccc(C(=O)Nc3cccc(NS(C)(=O)=O)c3)cn2c1N(C=O)CCC(C)C,n,u,u,n,n
CC(Sc1cnccn1)C(=O)O (centres undefined),n,n,n,n,n
CCOc1ccc(-n2c(SCC(=O)Nc3cc(C)ccc3C)nc3c([nH]c4ccccc43)c2=O)cc1,x,16µM,13µM,x,x
CCOc1ccc(N2CC(C(=O)Nc3ccccc3N3CCCC3)CC2=O)cc1 (centres undefined),n,u,u,n,n
C/C(=N\NC(=O)c1cc(-c2ccccn2)nc2ccccc12)c1cccc([N+](=O)[O-])c1,n,u,n,n,n
Cn1c(SCC2CCCO2)nnc1C1CCN(Cc2ccco2)CC1 (centres undefined),x,n,n,x,x
Cc1cc(C(=O)Nc2ccccc2-c2nc(CNC(=O)c3ccccc3Cl)c(C)o2)c(C)o1,x,n,n,x,x
CCOc1ccc(C(=O)O)cn1,n,n,n,n,n
CCCN(CCC)CCCNC(=O)Cn1ncc2c3ccccc3n(Cc3ccc(F)cc3)c2c1=O,x,20.6µM,18.4µM,x,x
OCC(O)COc1cccc2ccccc12 (centres undefined),x,n,n,x,x
COC(=O)[C@]12CCCCC=C1N(CCc1ccc(OC)c(OC)c1)C(=O)[C@H](CC(=O)N1CCOCC1)C2,n,n,n,n,n
Cc1cc(C)c(C2=CC(=O)C[C@H](c3ccc4c(c3)OCO4)C2)c(C)c1,n,u,18µM,n,n
NC(=O)C1(N2CCCCC2)CCN(c2nc(-c3ccccc3)cs2)CC1,n,16µM,21µM,n,n
Cc1cc(C)c2nc(N(CCCN(C)C)C(=O)c3ccc4c(c3)OCCO4)sc2c1,u,16.4µM,13µM,-78.7,11.6µM
Cc1sc(N=Nc2ccc(N(C)C)cc2)[n+]([O-])c1C,u,u,u,n,n
O=C(NC1CCCCC1)c1ccc(CSc2nc3cccnc3n2Cc2ccc(F)cc2)cc1,x,13µM,u,x,x
CC(C)C(=O)Nc1cccc(COc2ccccc2CN(Cc2ccccc2)C(=O)OC(C)(C)C)c1,n,23µM,u,n,n
CC(NC(=S)NCCc1ccccc1)C(c1cccs1)N1CCN(Cc2ccccc2)CC1 (centres undefined),u,u,16µM,n,u
CCN(C(=O)c1ccc2c(c1)OCO2)C1CCS(=O)(=O)C1 (centres undefined),n,n,n,n,n
COc1ccc(CCNC2CC(=O)N(CCc3ccccc3)C2=O)cc1 (centres undefined),n,n,n,n,n
CCOC(=O)c1cccc(NC(=O)C2CCCN2S(=O)(=O)c2cccc3cccnc23)c1 (centres undefined),n,n,n,n,n
CCS(=O)(=O)NCCc1csc(C)n1,n,n,n,n,n
